According to PubChem BioAssay (NCI):
The panel holds about 79,000 compounds, 15% with a hit somewhere; the sample as a whole holds those more often. The source made the active and inactive calls. No stated cut-off is given here; in the data, active means growth inhibition above about 70%; inactive means the rest.

Legend:
[1] = NCI Yeast Anticancer Drug Screen. Data for the rad52 strain (AID 147);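 further: 0% = growth of vehicle-treated control cultures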; details: S. cerevisiae rad52 mutant growth inhibition, stronger effect = higher value
How it was run: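 Here a repair-compromised yeast strain receives each compound; its growth is then quantified and normalised to vehicle-only controls.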

[2] = NCI Yeast Anticancer Drug Screen. Data for the wt1 strain (AID 149);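 further: 0% = growth of vehicle-treated wt1 cultures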; details: S. cerevisiae wt1 strain (SPY 50644) growth inhibition, stronger effect = higher value
How it was run: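 Vehicle-normalised growth inhibition; strain wt1; compound exposure.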

[3] = NCI Yeast Anticancer Drug Screen. Data for the rad50EPP+ strain (AID 151);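 further: 0% = growth of vehicle-treated control cultures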; details: S. cerevisiae rad50 mutant strain, stronger effect = higher value
How it was run: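 Read-out is yeast growth inhibition relative to vehicle; cells used were the rad50EPP+ strain.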

[4] = NCI Yeast Anticancer Drug Screen. Data for the mgt1 strain (AID 153); details: S. cerevisiae mgt1 mutant growth inhibition, stronger effect = higher value
How it was run: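 Measured: inhibition of mgt1 yeast growth by compound, normalized to vehicle-treated cultures.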

[5] = NCI Yeast Anticancer Drug Screen. Data for the rad50 strain (AID 155);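 further: 0% = growth of vehicle-only cultures of the same strain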; details: S. cerevisiae rad50 strain growth inhibition, stronger effect = higher value
How it was run: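 A DNA repair-deficient yeast mutant serves as the test organism; compound-induced growth inhibition is calculated against vehicle-treated cells.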

[6] = NCI Yeast Anticancer Drug Screen. Data for the mec2-1 strain (AID 157); details: S. cerevisiae mec2-1 strain, stronger effect = higher value
How it was run: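 Using mec2-1 yeast: add compound, measure growth, express inhibition versus vehicle-treated cultures.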

[7] = NCI Yeast Anticancer Drug Screen. Data for the rad14 strain (AID 159);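 further: 0% = growth of vehicle-treated control cultures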; details: S. cerevisiae rad14 strain growth inhibition, stronger effect = higher value
How it was run: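 Vehicle-treated cultures served as the baseline for growth inhibition of a DNA repair-mutant yeast strain exposed to each compound.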

[8] = NCI Yeast Anticancer Drug Screen. Data for the sgs1 mgt1 strain (AID 161);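 further: 0% = growth of cultures given vehicle only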; details: S. cerevisiae sgs1 mgt1 strain, stronger effect = higher value
How it was run: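 Growth of a repair-deficient yeast mutant was monitored after compound treatment and expressed as inhibition relative to vehicle-treated cultures.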

[9] = NCI Yeast Anticancer Drug Screen. Data for the CLN2oe strain (AID 163);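 further: 0% = growth of vehicle-only control cultures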; details: S. cerevisiae CLN2oe strain, stronger effect = higher value
How it was run: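 Whole-cell yeast growth assay. A strain engineered for altered cell-cycle control received compound, and inhibition relative to vehicle-treated cultures was recorded.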

[10] = NCI Yeast Anticancer Drug Screen. Data for the cln2 rad14 strain (AID 165);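 further: 0% = growth equal to vehicle treated cultures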; details: S. cerevisiae cln2 rad14 strain, stronger effect = higher value
How it was run: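 Yeast strain cln2 rad14, bearing defects in cell cycle control and DNA repair, serves as the test system; values reflect growth inhibition compared with vehicle.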

[11] = NCI Yeast Anticancer Drug Screen. Data for the bub3 strain (AID 167); details: S. cerevisiae bub3 mutant strain, stronger effect = higher value
How it was run: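 Inhibition values come from growth of compound-treated mutant yeast normalised to vehicle-treated controls.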

[12] = NCI Yeast Anticancer Drug Screen. Data for the wt2 strain (AID 169);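 further: 0% = growth of vehicle-treated yeast cultures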; details: S. cerevisiae wt2 strain growth inhibition, stronger effect = higher value
How it was run: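 Treated yeast vs. vehicle-treated yeast: growth inhibition determined.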

[13] = NCI Yeast Anticancer Drug Screen. Data for the mlh1 strain (AID 171);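 further: 0% = growth of vehicle-treated control cultures of the same strain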; details: S. cerevisiae mlh1 strain growth inhibition, stronger effect = higher value
How it was run: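 A yeast strain with a defined genetic lesion serves as the test organism. Cultures receive compound or vehicle, and growth is measured.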

[14] = NCI Yeast Anticancer Drug Screen. Data for the sgs1 strain (AID 173);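 further: 0% = growth of vehicle-only control cultures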; details: S. cerevisiae sgs1 mutant, stronger effect = higher value
How it was run: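 A genetically defined yeast mutant is incubated with the test compound, and its growth is compared to that of the same strain given vehicle.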

[15] = NCI Yeast Anticancer Drug Screen. Data for the mlh1 rad18 strain (AID 175); details: S. cerevisiae mlh1 rad18 strain growth inhibition, stronger effect = higher value
How it was run: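 Steps: expose repair-defective yeast to compound; measure growth; express inhibition against vehicle-treated controls.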

[16] = NCI Yeast Anticancer Drug Screen. Data for the rad18 strain (AID 177); details: S. cerevisiae rad18 mutant growth inhibition, stronger effect = higher value
How it was run: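 Measured value is growth inhibition of a yeast strain bearing a DNA repair alteration, referenced to vehicle-treated cells.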

[17] = at 5.0 µM (retest, dose inferred, filed as 0.5)
[18] = at 50.0 µM (retest, dose inferred, filed as 5.0)

Measured: growth inhibition

O=c1nc2n(Cc3ccccc3)c3ccccc3nc-2c(=O)[nH]1
active: [3]; at 11.0 µM 74% | [3]; at 33.0 µM 92% | [3]; at 100.0 µM 97% | [4]; at 11.0 µM 74% | [4]; at 33.0 µM 94% | [4]; at 100.0 µM 96% | [8]; [18] 96% | [8]; at 50.0 µM 97.2% | [12]; at 33.0 µM 93% | [12]; at 100.0 µM 96% | [13]; at 33.0 µM 93% | [13]; at 100.0 µM 97% | [14]; at 11.0 µM 74% | [14]; at 33.0 µM 94% | [14]; at 100.0 µM 97%
inactive: [1]; at 1.2 µM 0% | [1]; at 3.7 µM 2% | [1]; at 11.0 µM 6% | [1]; at 33.0 µM 4% | [1]; at 100.0 µM 4% | [2]; at 1.2 µM -1% | [2]; at 3.7 µM 4% | [2]; at 11.0 µM 2% | [2]; at 33.0 µM 2% | [2]; at 100.0 µM 3% | [3]; at 1.2 µM 7% | [3]; at 3.7 µM 30% | [4]; at 1.2 µM -5% | [4]; at 3.7 µM 5% | [5]; at 1.2 µM -2% | [5]; at 3.7 µM -1% | [5]; [17] -15% | [5]; at 11.0 µM 2% | [5]; at 33.0 µM -1% | [5]; [18] 13% | [5]; at 50.0 µM 26.1% | [5]; at 100.0 µM 1% | [6]; at 1.2 µM -2% | [6]; at 3.7 µM 3% | [6]; [17] -2% | [6]; at 11.0 µM 5% | [6]; at 33.0 µM 6% | [6]; [18] -5% | [6]; at 50.0 µM 37.9% | [6]; at 100.0 µM 12% | [7]; at 1.2 µM 0% | [7]; at 3.7 µM 3% | [7]; at 11.0 µM 5% | [7]; at 33.0 µM 1% | [7]; at 100.0 µM 1% | [8]; [17] 39% | [9]; at 1.2 µM -12% | [9]; at 3.7 µM -7% | [9]; at 11.0 µM 3% | [9]; at 33.0 µM 5% | [9]; at 100.0 µM 0% | [10]; [17] 6% | [10]; [18] 22% | [10]; at 50.0 µM 28.2% | [11]; at 1.2 µM -3% | [11]; at 3.7 µM -6% | [11]; [17] 19% | [11]; at 11.0 µM -3% | [11]; at 33.0 µM -6% | [11]; [18] 1% | [11]; at 50.0 µM 11.4% | [11]; at 100.0 µM -8% | [12]; at 1.2 µM -2% | [12]; at 3.7 µM 3% | [12]; at 11.0 µM 67% | [13]; at 1.2 µM -3% | [13]; at 3.7 µM 3% | [13]; at 11.0 µM 65% | [14]; at 1.2 µM -2% | [14]; at 3.7 µM 11% | [15]; [17] 37% | [15]; [18] 39% | [15]; at 50.0 µM 26.6% | [16]; at 1.2 µM 0% | [16]; at 3.7 µM 1% | [16]; at 11.0 µM 4% | [16]; at 33.0 µM 9% | [16]; at 100.0 µM 9%

CC(C)(C)C1=CC(=CC=C2C=CN(CCCCCCCCCCCO)C=C2)C=C(C(C)(C)C)C1=O
inactive: [1]; at 1.2 µM -1% | [2]; at 1.2 µM -6% | [2]; at 3.7 µM 46% | [3]; at 1.2 µM -3% | [3]; at 3.7 µM -3% | [3]; at 11.0 µM -2% | [4]; at 1.2 µM -4% | [4]; at 3.7 µM -4% | [5]; at 1.2 µM -3% | [5]; at 3.7 µM 48% | [6]; at 1.2 µM -3% | [7]; at 1.2 µM -4% | [7]; at 3.7 µM 23% | [9]; at 1.2 µM -8% | [9]; at 3.7 µM 10% | [11]; at 1.2 µM -2% | [11]; at 3.7 µM 57% | [12]; at 1.2 µM -4% | [12]; at 3.7 µM 4% | [13]; at 1.2 µM -3% | [13]; at 3.7 µM 0% | [14]; at 1.2 µM -3% | [16]; at 1.2 µM -4% | [16]; at 3.7 µM 68%
active: [1]; at 3.7 µM 95% | [1]; at 11.0 µM 99% | [1]; at 33.0 µM 98% | [1]; at 100.0 µM 98% | [2]; at 11.0 µM 99% | [2]; at 33.0 µM 99% | [2]; at 100.0 µM 99% | [3]; at 33.0 µM 82% | [3]; at 100.0 µM 95% | [4]; at 11.0 µM 99% | [4]; at 33.0 µM 100% | [4]; at 100.0 µM 99% | [5]; [17] 86% | [5]; at 11.0 µM 99% | [5]; at 33.0 µM 98% | [5]; [18] 95% | [5]; at 50.0 µM 99.2% | [5]; at 100.0 µM 98% | [6]; at 3.7 µM 99% | [6]; [17] 99% | [6]; at 11.0 µM 99% | [6]; at 33.0 µM 99% | [6]; [18] 99% | [6]; at 50.0 µM 98.7% | [6]; at 100.0 µM 98% | [7]; at 11.0 µM 99% | [7]; at 33.0 µM 99% | [7]; at 100.0 µM 98% | [8]; [17] 99% | [8]; [18] 89% | [8]; at 50.0 µM 99.3% | [9]; at 11.0 µM 99% | [9]; at 33.0 µM 98% | [9]; at 100.0 µM 97% | [10]; [17] 99% | [10]; [18] 99% | [10]; at 50.0 µM 99.2% | [11]; [17] 94% | [11]; at 11.0 µM 98% | [11]; at 33.0 µM 98% | [11]; [18] 99% | [11]; at 50.0 µM 99% | [11]; at 100.0 µM 96% | [12]; at 11.0 µM 99% | [12]; at 33.0 µM 99% | [12]; at 100.0 µM 98% | [13]; at 11.0 µM 99% | [13]; at 33.0 µM 99% | [13]; at 100.0 µM 98% | [14]; at 3.7 µM 84% | [14]; at 11.0 µM 99% | [14]; at 33.0 µM 99% | [14]; at 100.0 µM 98% | [15]; [17] 98% | [15]; [18] 99% | [15]; at 50.0 µM 99.5% | [16]; at 11.0 µM 99% | [16]; at 33.0 µM 98% | [16]; at 100.0 µM 97%
